Source: PubChem (National Center for Advancing Translational Sciences (NCATS))
RORg inh = qHTS for inhibitors of ROR gamma transcriptional activity. Nuclear receptor ROR-gamma (Mus musculus), P51450. Drosophila S2 Gal4-RORgamma UAS-luciferase reporter, 20 h. Potency, µM (highest dose often 53.6 µM), for inactives: at the top dose activity change, negative = inhibition, most hits filed as inhibitors. hit rate 5.4% among 310,000. AID 2551, 2010; note: % is set by controls: 0 for no effect and ±100 for the full control effect; nearly all actives have a fitted effect of over 60% in size
Target sequence (P51450 whole entry, looked up, the tested form may be a part): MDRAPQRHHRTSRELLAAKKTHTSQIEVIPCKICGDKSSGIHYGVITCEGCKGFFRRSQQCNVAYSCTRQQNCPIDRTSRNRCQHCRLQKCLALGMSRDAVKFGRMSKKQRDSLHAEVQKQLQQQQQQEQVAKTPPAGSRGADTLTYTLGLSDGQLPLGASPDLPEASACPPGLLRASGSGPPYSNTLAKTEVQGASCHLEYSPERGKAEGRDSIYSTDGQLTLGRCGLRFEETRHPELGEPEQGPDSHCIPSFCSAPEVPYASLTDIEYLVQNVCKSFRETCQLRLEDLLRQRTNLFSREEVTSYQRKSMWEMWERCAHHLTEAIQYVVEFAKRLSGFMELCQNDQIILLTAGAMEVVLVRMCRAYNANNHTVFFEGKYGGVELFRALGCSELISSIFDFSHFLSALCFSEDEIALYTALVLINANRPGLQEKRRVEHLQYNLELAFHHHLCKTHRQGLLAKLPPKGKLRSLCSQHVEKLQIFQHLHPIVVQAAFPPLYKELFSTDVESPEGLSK
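ROR gamma transcriptional activity was tracked as Gal4-UAS luciferase output in stably transfected Drosophila Schneider cells, with compound added 1 hr before 700 uM copper sulfate induction and a 20 hr ambient-temperature incubation.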
ClpP mod = qHTS Assay for Activators of ClpP | purified B. subtilis ClpP, FRET peptide cleavage, 20 min | AID 651965, 2013 | hit rate 1.9% among 340,000 | ATP-dependent Clp protease proteolytic subunit (Bacillus subtilis (strain 168)), P80244 | Potency, µM (top dose mostly 57.5 µM), inactives show at the top dose activity change, negative = active; active = well fitted falling curve with a large enough effect; inconclusive = small, poorly fitted or top-dose-only effect; inactive = no such curve, though single readings can be large or run the other way; note: the source files actives as falling curves though it sought activators and does not explain the sign; nearly all actives have a fitted effect of over 65% in size
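Purified B. subtilis ClpP, 10 microg/mL final in Tris/HCl pH8 with KCl, BSA, glycerol and Tween-20, cleaved an Abz/nitrotyrosine-quenched decapeptide. Fluorescence (ex 320, em 430) was read at 0 and 20 min at room temperature. Delta was normalized to 5.8 microM ADEP and DMSO/no-enzyme controls.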
PINK1 modulator = A Quantitative High throughput Screen to Identify Chemical Modulators of PINK1 Expression | PINK1 immunofluorescence, high-content cytometry, 24 h | Potency, µM (doses to about 76.6 µM), for inactives: top-dose activation (PINK1 increase), usual class: activators | hit rate 0.2% among 410,000; active = well fitted activation curve with a large enough effect; inconclusive = small, poorly fitted or top-dose-only effect; cell line not stated here; note: % of control where 0% means no effect; nearly all actives have a fitted effect of over 65% in size
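Cells are seeded, rested 12 hours, then given compound at five concentrations or DMSO for 24 hours. After fixation, blocking and antibody staining, PINK1 amount and mitochondrial localization are scored; CCCP serves as control.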
Gal4-VP16 FLuc = VP16 counterscreen qHTS for inhibitors of ROR gamma transcriptional activity. Drosophila S2 Gal4-VP16 UAS-luciferase, luminescence, 20 h. Potency, µM (titrated, usually from 53.6 µM), for inactives: at the highest dose activity, negative = inhibition, most hits filed as inhibitors. hit rate 3.5% among 310,000. AID 2546, 2010;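 note: Gal4-VP16 expression switched on by copper sulfate through the metallothionein promoter; % is set by controls: 0 for no effect and ±100 for the full control effect; nearly all actives have a fitted effect of over 50% in size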
Sfp inh = qHTS Assay for Inhibitors of Bacillus subtilis Sfp phosphopantetheinyl transferase (PPTase); 4'-phosphopantetheinyl transferase ffp (Bacillus subtilis), Q9F4F7; Biochemical Sfp PPTase activity, qHTS; Potency, µM, for the others: largest response in the series, negative = inhibition, actives largely listed as inhibitors; hit rate 3.5% among 310,000; AID 1490, 2009;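 note: the enzyme is Sfp with the accession as filed and its product quenches rhodamine fluorescence; 0% = enzyme reaction without inhibitor and -100% = no enzyme wells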
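Fluorescence-quenching assay with 15 nM Sfp, 5 uM rhodamine-CoA and 12.5 uM BHQ-2-labelled ybbR peptide in pH 7.6 Hepes/MgCl2 buffer. Enzyme was pre-incubated with compound for 15 min at room temperature. Rate was taken from the 30-min fluorescence change (525/598 nm).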
Epigenetic reg = Quantitative High-Throughput Screen for Regulators of Epigenetic Control. AID 1865, 2009. Potency, µM (titrated, usually from 53.9 µM), for inactives: at the top dose GFP activation, hits mostly activators. murine LDR cells, GFP reporter derepression, 30 h. hit rate 0.2% among 280,000; note: % of control where 0% means no effect; nearly all actives have a fitted effect of over 60% in size
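In this reporter-derepression format, murine cells bearing a silenced integrated CMV-GFP locus incubate with test compound (30 h, 37 C), then are washed and imaged; fluorescent objects of 20–120 um count as induced cells.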
An asterisk follows results filed as active; ? = inconclusive; . = no result given; [ ] = dose if it differs, or a comment. Most compounds without a hit are left out; they make up all but 8.1% or so of the library. Unless noted, calls come from the whole dose curve; as a rule, active = well fitted curve in the direction sought with a large enough effect; inconclusive = small, poorly fitted or top-dose-only effect, or another doubt; inactive = no such curve, though single readings can be large; an effect the other way counts as inactive or inconclusive. Potency is the fitted concentration of half-maximal effect.

SMILES	RORg inh	ClpP mod	PINK1 modulator	Gal4-VP16 FLuc	Sfp inh	Epigenetic reg
Cc1cccc(/C=N/NC(=O)c2cccc(Cl)c2)n1	7.1µM*	.	-1%	11µM*	4%	.
NC(=S)NN=C1CCCCCCCCC1	.	-1%	-1%	.	.	.
COC(=O)C1=C(C)N(Cc2ccccc2)[C@]23O[C@](C(=O)OC)(C(=O)N2C1c1ccccc1)C1C(=O)N(C)C(=O)C13 (stereo partly drawn)	2%[10 µM]	.	.	0%[10 µM]	26%	2%[10.1 µM]
N#Cc1c(NC(=O)Cn2nc(C(F)(F)F)c3c2CCCC3)sc2c1CCC2	30%	-6%	-1%	-15%	?	-2%
O=C(Nc1ccc(Cl)cc1F)c1cc(S(=O)(=O)NC2CCCCCC2)ccc1F	.	6%	0%	.	.	3%
C/C(=N\Nc1ccc2nncn2n1)c1ccccn1	8.9µM*	0%	0%	?	4%	0%
Cc1ccc(CNC(=O)c2ccc(NC(=O)N3CCSc4ncccc43)cc2)cc1	.	4%	0%	.	.	-1%
O=C(COc1ccc(Br)cc1Br)NC(=S)Nc1cccc(CO)c1	1.4µM*	-18%	1%	8.9µM*	-14%	1%
CCCc1ccc(C(C)NC(=S)NC2CCCCC2)cc1 (stereo not drawn)	2.5µM*	0%	?	3.5µM*	16%	.
CCC(=O)NC(c1ccc(Cl)cc1Cl)c1ccc2cccnc2c1O (stereo not drawn)	-1%[1.91 µM]	.	-2%	?	7%	.
COCCCNC(=O)c1cnn(-c2ncc3c(n2)-c2ccccc2CCC3)c1C	.	.	1%	.	.	.
CCC1CN(CCNC(=O)c2ccc(C#CC(C)(C)O)cc2)Cc2cc(OC)ccc2O1 (stereo not drawn)	.	.	0%	.	.	.
CCCCOc1ncnc2c1[nH]c1ccccc12	?	18µM*	0%	10µM*	4%	1%
Brc1ccc(OCc2nc(-c3ccccn3)n[nH]2)cc1	14µM*	-5%	-1%	?	8%	?
CC(C)(C)N(NC(=O)Nc1ccccc1)C(=O)c1ccccc1	-20%	0%	3%	-6%	9%	0%
O=C(NCCOc1ccccc1)C1=CC=CN2CCS(=O)(=O)N=C12	.	32µM*	0%	.	.	.
Oc1ccc(Br)cc1-c1nc2cnccn2c1NC1CCCCC1	13µM*	0%	.	?	7%	-1%
O=C(N/N=C/c1c(Cl)cccc1Cl)c1ccccc1F	-12%	5%	0%	-1%	?	6%
Clc1ccc2c(N/N=C/c3cccnc3)ccnc2c1	?	.	-3%	?	50µM*	2%
CN1CCN(c2ccccc2NC(=O)c2ccc(-c3ccccc3[N+](=O)[O-])o2)CC1	6%	-2%	-2%	7%	-15%	.
CCOc1cc(/C=C(\C#N)C(=O)Nc2cccc(C(=O)O)c2)ccc1OCc1ccccc1Cl	12%	-1%	7%	-27%	?	.
CCc1c(C)[nH]n(-c2nc(-c3cccc([N+](=O)[O-])c3)cs2)c1=O	10µM*	-20%	2%	?	-15%	?
CC1(C)CC(C)(O)N(Cc2ccccc2)C(=S)N1 (stereo not drawn)	13µM*	0%	3%	16µM*	6%	0%
CSc1nnc(CCNC(=O)/C=C/c2cccc(F)c2)n1-c1ccc(F)cc1	.	.	0%	.	.	.
Cc1cccc(N/N=C/c2ccc(O)c(O)c2O)c1	-36%	-1%	1%	-16%	3.5µM*	1%
CCOc1ccccc1NC(=S)NCCc1ccccc1	1.3µM*	1%	0%	5µM*	16%	-1%
